From PubChem BioAssay
proKLK7 act: activates the human kallikrein-7 zymogen; P49862; purified proKLK7, EDANS-DABCYL substrate fluorescence; 100% is mature enzyme control, 0% vehicle; activation, % at 7 µM; 370,000 compounds, 0.9% hits;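 active = activation above the mean of all tested compounds plus 3 SD, computed per campaign excluding outliers beyond control limits, cut at about 13% in these data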
Target sequence (P49862 whole entry, looked up): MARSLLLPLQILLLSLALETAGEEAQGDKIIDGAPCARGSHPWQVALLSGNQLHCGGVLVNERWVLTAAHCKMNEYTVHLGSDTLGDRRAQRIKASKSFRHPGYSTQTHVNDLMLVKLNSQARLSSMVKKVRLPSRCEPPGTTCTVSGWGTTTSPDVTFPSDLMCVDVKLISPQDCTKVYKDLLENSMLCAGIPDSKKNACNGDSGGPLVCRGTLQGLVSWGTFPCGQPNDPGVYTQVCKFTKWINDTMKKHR
FAS-TE inh: inhibitors of human fatty acid synthase thioesterase domain | P49327 | recombinant FAS-TE, OMFH fluorogenic substrate, fluorescence endpoint | inhibition, % at 15 µM | 360,000 compounds, 0.67% hits | AID 602261;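 active = compounds whose normalised, plate-corrected inhibition of enzyme fluorescence in the single-dose primary screen is 50% or more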
PfG6PD inh: PfG6PD (Plasmodium falciparum) enzyme inhibition | PfGluPho enzyme, NADPH resazurin-diaphorase fluorescence | inhibition, % at 20 µM | 350,000 compounds, 0.78% hits | AID 504690;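 active = inhibition reaching at least a set limit at 20 µM in the primary screen, cut at about 59% in these data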
Neddylation inh: inhibitors of human cullin neddylation; P61081+Q13564; TR-FRET cullin neddylation, biochemical; calls only at 25 µM; 360,000 compounds, 0.58% hits; AID 651699; in the data active = inhibition above about 36%
Neddyl inh conf: confirmation of human cullin neddylation inhibitors | TR-FRET cullin neddylation biochemical assay | 1,800 compounds, 13% hits | calls only at 25 µM | shares compounds with Neddylation inh; in the data active = inhibition above about 40%;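 note: neddylation substrate is the cullin 1 ring ligase complex with SKP2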
Large screens that a line does not name were inactive (follow-up assays come after a bar, where shown). Only some compounds are listed: those with a hit (about 2.7% of all), similar ones and a draw of the others.

Cc1nc2ccc(NC(=O)c3ccccc3)cc2c(=O)n1Cc1ccc(F)cc1	none
COc1ccc(C(CC(=O)N2CCCCC2)c2c(OC)cc(OC)c3ccc(=O)oc23)cc1 (stereo unspecified)	Neddylation inh active | Neddyl inh conf active
Cc1ccc(S(=O)(=O)[N-]c2nc3ccccc3nc2-n2cc[n+](CCC(C)C)c2)cc1	Neddylation inh active | Neddyl inh conf inactive
COC(=O)c1cc(=O)nc2sc(-c3cccs3)nn12	Neddylation inh active | Neddyl inh conf inactive
CCCCc1cc(=O)oc2cc(C)cc(OC(C)C(=O)NCC3CCC(C(=O)O)CC3)c12 (stereo unspecified)	none (not shown: Neddylation inh)
CCCCn1nnnc1C(c1cc2ccccc2o1)N1CCOCC1 (stereo unspecified)	none (no result: PfG6PD inh)
Nc1ncccc1C(=O)OCC(=O)N1CCN(S(=O)(=O)c2ccc(Cl)cc2)CC1	Neddylation inh active
COc1cccc(/C=N/c2oc(-c3ccccc3)cc2C#N)c1O	Neddylation inh active | Neddyl inh conf inactive
O=C(NC1CCCCC1)N(CCO)Cc1cc2cc3c(cc2[nH]c1=O)OCCO3	Neddylation inh active | Neddyl inh conf inactive
Cc1ccc2ccc(C#N)cc2c1O	Neddylation inh active | Neddyl inh conf active
C#CCNC(=O)C[C@H]1C[C@@]2(C(=O)OC)C(=C[C@H](C(C)(C)C)O[C@@H]2C)N(Cc2cccc3ccccc23)C1=O	none (no result: FAS-TE inh, PfG6PD inh, Neddylation inh)
O=C(CCn1cnc2ccccc21)N/N=C/c1ccc(O)cc1	none
O=C(NCCCN1CCOCC1)c1ccc(Cl)cc1Cl	none
N#Cc1cc(O)c(-n2nnc3ccccc32)cc1C#N	Neddylation inh active | Neddyl inh conf inactive
NS(=O)(=O)c1ccc(-c2ccc(/C=N/Nc3ccc(C(=O)O)cc3)o2)cc1	Neddylation inh active | Neddyl inh conf inactive
CC(C)c1ccc(/C=C/C(=O)NC(=S)Nc2ccc(CN3CCOCC3)cc2)cc1	Neddylation inh active | Neddyl inh conf inactive
CCCN1CCCc2cc(CN)ccc21	PfG6PD inh 66
COc1ccc2oc(C(=O)OCC(=O)Nc3ccc(OC)c(S(N)(=O)=O)c3)c(C)c2c1	Neddylation inh active
CCN(CC(=O)NCc1cccs1)C(=O)/C=C/c1cc(OC)c(OC)c(OC)c1	Neddylation inh active | Neddyl inh conf active
CCC(=O)c1cc2c(C)cc(=O)oc2c(C)c1O	none
CC(C)(C)OC(=O)n1cc(-c2ccccc2)c2c(-c3ccccc3)c(O)ccc21	none (no result: FAS-TE inh, PfG6PD inh, Neddylation inh)
CC(C)OC(=O)/C(=C/c1ccc2c(c1)c1ccccc1n2C)NC(=O)c1ccccc1	Neddylation inh active | Neddyl inh conf inactive
Cc1ccc(OC[C@@H](O)CN2CCC(C(O)(c3ccccc3)c3ccccc3)CC2)cc1	none (no result: FAS-TE inh, PfG6PD inh, Neddylation inh)
CC(C)N(Cc1ccccc1)C(=O)COC(=O)c1cnc(Cl)c(Cl)c1	none
CC1(C)Oc2ccc3ccc(=O)oc3c2[C@@H](O)[C@@H]1O	none (not shown: Neddylation inh)
O=C(O)c1ccc(/C=N/NC(=O)c2cc3c(ccc4ccccc43)o2)cc1	Neddylation inh active | Neddyl inh conf inactive
O=C(c1ccc(F)cc1F)N1CCC(Oc2cccnc2)CC1	none (no result: FAS-TE inh, PfG6PD inh, Neddylation inh)
CCCCCCn1c(SCC(=O)OC)nc2c1c(=O)[nH]c(=O)n2C	PfG6PD inh 78
C=CCNC(=O)N1CCC(c2nc3ccc(Cl)cc3[nH]2)CC1	none (no result: FAS-TE inh, PfG6PD inh, Neddylation inh)
COc1ccc(-c2cc(C(=O)Nc3cc(C)n(Cc4ccc(Cl)cc4)n3)no2)cc1OC	Neddylation inh active (no result: proKLK7 act)
Cc1ccc(CSC2=NCCN2S(=O)(=O)c2ccccc2)cc1	none
COC(=O)/C(=C\c1ccc2c(c1)c1ccccc1n2C)NC(=O)c1ccccc1	Neddylation inh active | Neddyl inh conf inactive
CCOC(=O)c1nn(-c2ccc3c(c2)OCO3)cc1O	proKLK7 act 32 (not shown: Neddylation inh)
N#Cc1cc(-c2ccccc2)oc1/N=C/c1ccccc1O	none (not shown: Neddylation inh)
CC(C)C(=O)N1CC[C@H]2[C@H](CCCN2Cc2cc(F)cc(F)c2)C1	none (no result: FAS-TE inh, PfG6PD inh, Neddylation inh)
O=C(/C=C(\O)c1ccccc1)C(=O)NNC(=O)c1ccccc1[N+](=O)[O-]	none
COc1ccc(-c2cc(C(F)(F)F)n3nc(C(=O)NCCN4CCOCC4)cc3n2)cc1	none (not shown: Neddylation inh)
Cc1nc2sc(C(=O)NCc3ccc4c(c3)OCO4)c(N)c2c(C)c1Cl	none (no result: FAS-TE inh, PfG6PD inh, Neddylation inh)
COc1ccc(C(=O)NCCNc2nc3c(C)cccc3cc2C#N)cc1OC	Neddylation inh active
COc1ccc2oc(C(=O)OCC(=O)N(C)CC(=O)Nc3ccc(C)cc3)c(C)c2c1	Neddylation inh active
CCCCC1OC23CCCCC2C(C#N)(C(=N)O3)C1(C#N)C#N (stereo unspecified)	none (not shown: Neddylation inh)
O=C(Nc1ccccc1)c1ccc(N2CCN(c3ccccc3)CC2)c(S(=O)(=O)N2CCOCC2)c1	FAS-TE inh 56
